# Measurements taken from PubChem BioAssay.
# Results filed as inconclusive are left out. Active and inactive are the calls of the source. Unless noted, no cut-off is given here; in the data, nearly all actives have AC50 up to about 23 µM.
# Legend:
# [1] = viability loss in pontine glioma line – cell-based, SU-DIPG-XIII, MIPE5.0, CellTiter-Glo, qHTS, dose response (AID 1347064); details: CellTiter-Glo ATP luminescence;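 for AC50: cells exposed to compound for 48 hours before the viability read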
# [2] = growth inhibition of DIPG cells – cell-based, MIPE4.0 library, CellTiter-Glo luminescence, qHTS (AID 1347066; cut-off not given, nearly all actives have AC50 up to about 30 µM;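 note: cells exposed to compound for 48 hours before readout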); details: SU-DIPG-VI viability, CellTiter-Glo ATP luminescence
# [3] = viability loss in pontine glioma line – cell-based, SU-DIPG-XXV, MIPE5.0, CellTiter-Glo, qHTS, dose response (AID 1347065; cut-off not given, nearly all actives have AC50 up to about 26 µM;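 note: cells exposed to compound for 48 hours before ATP readout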); details: CellTiter-Glo ATP luminescence
# [4] = growth inhibition of DIPG cells – cell-based, MIPE5.0 library, qHTS (AID 1347068; cut-off not given, nearly all actives have IC50 up to about 30 µM); details: SU-DIPG-XXV viability
# [5] = JHH-DIPG-1 glioma cell viability, MIPE5.0 library, CellTiter-Glo luminescence, qHTS (AID 1347067; cut-off not given, nearly all actives have AC50 up to about 26 µM;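 note: cells exposed to compound for 48 hours before readout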); details: JHH-DIPG-1 glioma viability, CellTiter-Glo ATP luminescence
# [6] = viability loss with induced miR-34 in A549 – imaging, A549 dox-inducible miR-34, nuclei and caspase counts, primary screen (AID 1347080;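 active = compounds whose cell count with miR-34 switched on is under 0.7 times the count with it off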); details: A549 miR-34 inducible, Hoechst nuclei count, 48 h
# [7] = MELAS cybrid and Rieske KO viability enhancers – cell-based, MELAS cybrids, Rieske KO mouse fibroblasts, CellTiter-Glo, primary screen (AID 1508586;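 active = mean z-score across replicates of 1.96 or higher in either the MELAS or the Rieske mutant cell line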;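 note: z relative to plate mean and SD of compound and empty wells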); details: low glucose
smiles,measurement,setting,value
CN(C)S(=O)(=O)c1ccc2c(c1)C(=Cc1cc3c([nH]1)CCCC3)C(=O)N2,outcome,[1],inactive
same,outcome,[2],inactive
COc1cccc(-c2ccc(NC(=O)C3=C(C(=O)O)CCC3)c(F)c2)c1,outcome,[1],inactive
same,outcome,[3],inactive
same,outcome,[4],inactive
C[C@H]1CNCCCN1S(=O)(=O)c1cccc2cncc(F)c12,outcome,[1],inactive
same,outcome,[5],inactive
same,outcome,[4],inactive
O=C(Nc1ccc(F)c(C(F)(F)F)c1)Nc1nnc(-c2ccncc2)s1,outcome,[1],inactive
same,outcome,[2],inactive
same,outcome,[5],inactive
same,outcome,[4],inactive
Nc1nccc(-c2c(-c3ccc(F)cc3)ncn2C2CCCCC2)n1,outcome,[1],inactive
same,outcome,[5],inactive
same,outcome,[4],inactive
Cc1nc2ccc(C(=O)N3CCC4(CC3)CC(=O)c3c(cnn3C(C)C)C4)cc2[nH]1,outcome,[1],inactive
same,outcome,[5],inactive
CC1(N)CCN(c2cccnc2NC(=O)c2nc(-c3ncccc3C(F)(F)F)cnc2N)CC1,outcome,[1],inactive
same,outcome,[5],inactive
CCOCc1nc2c(N)nc3ccccc3c2n1CC(C)(C)O,outcome,[1],inactive
same,outcome,[3],inactive
same,outcome,[4],inactive
NCc1ccc(OCCCc2sc(-c3ccc4c(c3)/C(=N/Nc3nc5ccccc5s3)CCC4)nc2C(=O)O)cc1,outcome,[1],inactive
same,outcome,[3],inactive
same,outcome,[4],inactive
Cc1cc(C)cc(Oc2ccc(CNC(=O)[C@H](C)N)cc2C)c1,AC50,[1],26.3 µM (active)
same,AC50,[3],18.6 µM (active)
same,outcome,[4],inactive
O=C(NNc1ccccc1)c1ccncc1,outcome,[1],inactive
same,outcome,[3],inactive
same,outcome,[4],inactive
same,fold change,"[6]; stronger effect = lower value, cell number ratio, induced over uninduced",0.922 (inactive)
same,fold change,[6]; measured here: relative caspase fold change +Dox/-Dox,0.452
same,cell count,"[6]; measured here: total cells with miR-34 induction, stronger effect = lower value",7960
same,cell count,[6]; measured here: total cells without miR-34 induction,8630
same,z-score,"[7]; MELAS cybrid survival, CellTiter-Glo 48 h, stronger effect = higher value",-0.433 (inactive)
same,z-score,"[7]; Rieske KO mouse fibroblast survival, CellTiter-Glo 72 h",-1.65
C=CCN(/C=C1\C(=O)O[C@@H](COC)[C@]2(C)C1=C(O)C(=O)C1=C2[C@@H](OC(C)=O)C[C@]2(C)C(=O)CC[C@H]12)CC=C,AC50,[1],16.6 µM (active)
same,AC50,[3],9.34 µM (active)
same,outcome,[4],inactive
